# Screening data deposited in PubChem BioAssay by several laboratories.
# Rows were chosen to be rich in hits. Some 3.8% of all compounds tested hit in one or more screens of this group.
# pCIP destab: lowers stability of the mouse p/CIP coactivator protein. F442A p/CIP-EGFP cells, EGFP fluorescence, 16 h. decrease of EGFP signal, % at 10 µM. Q05BA5. AID 1984. 0.01% of 290,000 active;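 active = EGFP signal decrease of at least 30% at 10 µM or well 3 SD below plate mean, unless failing retest; inactive = the rest, including hits failing retest or dose response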
# HSP90 refold inh: blocks HSP90-mediated luciferase refolding in reticulocyte lysate. Rabbit reticulocyte lysate, luciferase refolding luminescence, 3 h. inhibition, % at 5.6 µM. 0.91% of 290,000 active. AID 1789;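 active = inhibition above the screen-wide mean plus 3 SD, computed separately per campaign, cut at about 16% in these data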;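 note: 0% = DMSO wells and 100% = 60 µM geldanamycin wells; inhibitors lower the luminescence because luciferase stays unfolded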
# HSF-1 act: increases HSF-1 driven luciferase reporter signal; AID 504408; activation, % at 9 µM; 1.7% of 300,000 active; NIH3T3-HGL HSF-1 luciferase reporter, MG132, 8 h; 100% = twice DMSO control signal;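 active = mean replicate activation of at least 50% with a set share of replicates each reaching 50%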;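 note: 0% = median of the neutral control wells and 100% = twice that signal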
# Hsp70 activator: transcriptional activators of Hsp70; 0.04% of 200,000 active; activation, % at 10 µM; HeLa Hsp70 promoter luciferase reporter, luminescence; scaled: vehicle 0, proteasome-inhibitor control 100%; AID 1203;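 active = activation above the mean across all tested compounds plus 3 SD, cutoff set per campaign, cut at about 5.5% in these data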;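 note: 100% = MG132 at 30 µM as the positive control and 0% = DMSO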
# HSF1 inh: HSF1 inhibition | AID 2098 | NIH3T3-HGL HSE-luciferase, MG132-induced, luminescence 8 h; active compounds read low | activity change, negative = inhibition, % at 7.5 µM (by protocol) | 0.77% of 300,000 active;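 active = more than half of replicate wells show activity change below -50%, luminescence cut by over half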;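 note: luciferase reports HSF-1 transcriptional activity via heat shock element; 0% = median of DMSO wells and -100% = zero luminescence signal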
# NALP1 yeast inh: inhibitors of NALP1 inflammasome in yeast | S. cerevisiae NALP1/ASC/caspase-1 growth, X-gal OD620, 72 h | inhibition, % at 10 µM | 0.61% of 280,000 active | AID 2071; in the data active = inhibition mostly above about 24%, no sharp cut-off; inactive = mostly below about 32%
# * marks the source's active call; other numbers are inactive results; ? = inconclusive; nt = not tested or not shown.
SMILES,pCIP destab,HSP90 refold inh,HSF-1 act,Hsp70 activator,HSF1 inh,NALP1 yeast inh
CCC(NC(=S)NC1CCCCC1)c1ccccc1 (stereo not drawn),-9.2,-1.4,-89.6,nt,-86.8*,3.0
CC(C)c1ccc(/C=C(\NC(=O)c2ccccc2)C(=O)NCCCn2ccnc2)cc1,-5.4,-0.7,58.7*,nt,22.3,-6.5
CN(C)CCCN(C(=O)CCS(=O)(=O)c1ccccc1)c1nc2cc3c(cc2s1)OCO3,-75.4,-5.6,36.3,nt,32.6,49.5*
CC1CN(S(=O)(=O)c2ccc(-c3nc4ccccc4s3)cc2)CC(C)O1 (stereo not drawn),13.4,-0.1,-1.8,-0.1,-2.3,30.4*
Nn1c(SCc2nc3ccccc3[nH]2)nnc1-c1cccnc1,-9.5,2.7,23.3,-0.2,5.1,9.2
C=CCn1c(CCNC(=O)c2cccs2)nnc1SCC(=O)Nc1cccc(F)c1,-12.5,2.3,10.2,-0.2,9.2,1.4
CC(=O)c1ccc(S(=O)(=O)NCc2ccc(C(=O)N(C)CC(=O)Nc3cccc(F)c3)cc2)cc1,-26.7,-0.8,6.0,nt,1.5,26.4
CCc1ccc(S(=O)(=O)NCc2cn3ccccc3n2)s1,-14.4,0.3,5.3,-0.4,-4.8,37.9*
Cc1nc(NC(=O)/C=C/c2ccc(Cl)cc2Cl)sc1C(=O)N(C)C,-18.3,-1.4,-81.4,-0.4,-75.8*,30.9
O=C(N/N=C/c1cc(Br)ccc1O)c1ccccc1Cl,9.1,-6.4,27.2,-0.4,5.3,59.1*
O=c1c(=NNc2ccccc2Cl)c(=O)c2ccccc12,4.2,25.8*,nt,-0.2,nt,-7.0
CCOc1ccc(N2CC(O)=C(c3nc4ccccc4c(=O)[nH]3)C2=N)cc1,-3.8,-1.4,?,-0.4,3.0,7.2
CCC(C)(C)n1nnnc1C(c1cc2cc(C)cc(C)c2[nH]c1=O)N1CCN(Cc2ccc3c(c2)OCO3)CC1 (stereo not drawn),4.1,0.8,54.3*,-0.4,20.7,-6.0
COc1c(C(=O)NNC(=O)c2ccccc2Cl)csc1Br,-18.2,0.2,30.2,nt,15.6,0.9
CCCN(C(=O)c1cccc(S(=O)(=O)N2CCN(C)CC2)c1)c1c(N)n(Cc2ccccc2)c(=O)[nH]c1=O,nt,nt,-4.2,nt,-4.4,nt
CCOc1ccc(NC(=O)CSc2nc(=O)n(Cc3cccnc3)c3c2CCC3)cc1,nt,nt,6.2,nt,-1.3,nt
COCCCNCCCOc1ccc(Cl)cc1Br,-12.7,1.3,-5.6,-0.1,-9.1,18.7
O=C(O)CSc1ccc(NC(=O)Nc2ccccc2F)cc1,0.7,1.9,19.1,nt,-4.2,18.4
NC(=O)COC(=O)c1cc(=O)[nH]c2ccccc12,-5.4,-0.7,-71.1,nt,-62.5*,-2.4
COc1cc(SC)ccc1C(=O)Nc1ccc2ncccc2c1,9.3,10.7,26.0,nt,10.1,-2.6
COc1cc(C2C(C(=O)c3cc4ccccc4o3)=C(O)C(=O)N2c2cc(C)on2)cc(OC)c1OC (stereo not drawn),-0.1,-1.7,57.1*,nt,25.4,-1.4
Cc1cc2ccccc2n1CCNC(=O)C1CC1,-19.2,-2.6,-5.9,nt,-4.6,2.8
COc1ccc(NC(C)C(=O)N/N=C/c2ccc([N+](=O)[O-])s2)cc1 (stereo not drawn),12.7,0.7,24.0,-0.2,7.8,-11.3
Cc1nn(Cc2ccccc2Cl)c(Cl)c1C(=O)NCCc1ccccc1,4.6,-1.4,61.1*,-0.1,40.5,24.9
c1cncc(-c2nc3ccccc3[nH]2)c1,-10.1,1.4,-2.9,0.2,5.5,-0.7
SMILES,pCIP destab,HSP90 refold inh,HSF-1 act,Hsp70 activator,HSF1 inh,NALP1 yeast inh
O=C(O)c1ccc2c(c1)C(=O)N(c1cc([N+](=O)[O-])ccn1)C2=O,1.1,-2.2,-9.4,nt,-3.9,9.4
COc1ccc(Cn2c(CCC(=O)Nc3ccc(C)cc3)nc3cccnc32)cc1,11.4,-1.4,54.3*,-0.1,29.2,1.3
CCN(C(=O)COC(=O)c1cc(-c2ccc3cc(OC)ccc3c2)nc2ccccc12)C1CCS(=O)(=O)C1 (stereo not drawn),13.5,1.4,70.5*,0.0,35.5,18.7
CCOC(=O)c1sc(NC(=O)c2ccccc2OC)nc1C,-7.1,-2.9,21.8,-0.6,15.8,36.6
COc1ccc(-c2nc(C#N)c(NCCc3ccccc3)o2)cc1OC,7.5,-0.2,79.6*,-0.2,51.2,2.9
CCOC(=O)c1cnc2c(-c3ccccc3OC)c(C)nn2c1C,-3.8,4.6,-9.1,0.5,-2.2,11.4
Cc1csc2nc(CSc3nc4ccccc4o3)c(Br)n12,-15.8,-0.2,110.4*,0.0,92.6,6.3
COc1ccccc1CN1CC(C(=O)NCCc2ccccc2Cl)CCC1=O (stereo not drawn),-5.2,-4.8,7.5,nt,7.4,0.0
COc1ccc(O)c(/C=N/NC(=S)NCCc2ccccc2)c1,-0.1,-1.2,12.8,nt,2.8,10.2
CCOC(=O)C1CCN(c2ncnc3c2cnn3-c2ccccc2)CC1,-12.7,-0.5,-19.9,-0.1,1.4,-7.7
COc1ccccc1NC(=O)CSc1n[nH]c(-c2cccnc2)n1,-14.0,0.8,5.0,nt,3.1,35.1
CCOC(=O)c1cnc(-c2ccccc2O)nc1Cl,0.9,-0.7,12.1,-0.2,1.4,8.3
CCOC(=O)c1ccc(NC(=O)c2cnccn2)cc1,12.1,0.8,14.3,0.0,12.9,0.1
CC(C)(C)C(O)CN1CCCC1 (stereo not drawn),1.5,-1.3,-3.9,-0.4,4.0,1.2
COc1ccccc1N=Nc1ccc(O)c2ncccc12,10.0,11.7,-79.4,nt,-78.2*,9.8
CC[C@H](C)NC(=O)c1ccc(Cn2c(=S)[nH]c3c([nH]c4ccc(OC)cc43)c2=O)cc1,-1.2,-1.9,-57.9,0.3,-57.6*,6.7
O=S(=O)(NC1CCCCC1)c1ccc(Cl)s1,-1.1,2.1,-7.4,-0.4,-2.4,40.8*
CCCOC(=O)c1ccc(NC(=O)Oc2ccccc2)cc1,-16.1,7.4,-45.7,-0.3,-45.7,22.3*
O=C(Nc1ccc([N+](=O)[O-])cc1)C(=O)Nc1cccc(C(=O)O)c1,4.3,78.1*,-76.5,nt,-70.8*,14.8
CCOc1ccc(C2C3=C(CCCC3=O)Nc3ccc4ncccc4c32)cc1 (stereo not drawn),0.7,-1.5,67.8*,nt,32.6,nt
COc1ccc(C[C@H]2CN3C(=NC[C@@H]3Cc3ccc(O)cc3)N2C[C@H](C)NC(=O)c2ccc(C)c(Br)c2)cc1,-9.5,nt,-10.5,nt,6.0,15.2
CCc1ncc(CN2CCC(C(=O)Nc3cccc(-c4cscn4)c3)CC2)cn1,-3.7,1.1,-5.0,nt,-7.2,13.4
Cc1ccc2oc(C(=O)N3CCC(C(N)=O)(N4CCCCC4)CC3)c(C)c2c1,3.2,-2.2,-81.7,nt,-76.5*,7.8
